# Reference: PubChem BioAssay AID504652 (National Center for Advancing Translational Sciences (NCATS), 2011)
# Screen size: about 360,000 compounds; about 11,000 (3.1%) were called active. Rule as the data show it: active = activity change below about -30%; inactive = the rest. Shown is part of a subset that was picked to be rich in actives.
# Target: D(1A) dopamine receptor (Homo sapiens) (UniProt P21728)
# Assay: Antagonist of Human D 1 Dopamine Receptor: qHTS
# Settings: HEK293 TREx D1 cells, calcium flux, dopamine EC80; at 10 µM; hits give low values
# Method in brief: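 Calcium flux readout: force-coupled, inducible Hek293 Trex D1 line, cells induced overnight at 30 C with tetracycline, dye-loaded 30–90 min at RT. Antagonism scored against EC80 dopamine challenge given 180 s after compound.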
# % is scaled to controls: 0 for no effect and ±100 for the full control effect.
# Sequence of D(1A) dopamine receptor (Homo sapiens) (P21728 whole entry, looked up): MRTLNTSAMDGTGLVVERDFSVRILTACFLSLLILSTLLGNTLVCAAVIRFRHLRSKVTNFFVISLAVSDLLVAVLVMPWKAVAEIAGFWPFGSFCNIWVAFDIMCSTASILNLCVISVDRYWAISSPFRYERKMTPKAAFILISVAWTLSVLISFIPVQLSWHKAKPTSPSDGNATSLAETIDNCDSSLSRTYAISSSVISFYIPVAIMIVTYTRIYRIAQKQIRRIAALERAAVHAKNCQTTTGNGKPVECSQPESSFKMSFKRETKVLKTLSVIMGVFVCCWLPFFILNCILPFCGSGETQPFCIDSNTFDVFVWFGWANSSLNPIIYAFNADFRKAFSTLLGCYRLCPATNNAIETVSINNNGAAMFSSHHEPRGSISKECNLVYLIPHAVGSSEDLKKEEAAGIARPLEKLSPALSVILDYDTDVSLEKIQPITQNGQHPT
row,SMILES,"activity change, negative = inhibition"
1,Cn1nnc(NC(=O)CSc2ncn[nH]2)n1,-31.7% (active)
2,COc1cc(OC)c(NC(=O)c2c3c(nn2C)-c2ccccc2SC3)cc1Cl,2.27% (inactive)
3,COc1ccc(NC(=O)C2=NNC(=O)CC2)cc1S(=O)(=O)N1CCCCC1,-34.7% (active)
4,Cc1ccc(Cl)cc1N(C)C(=O)C1CCCN(c2ncnc3onc(-c4ccc(F)cc4)c23)C1 (stereo not drawn),3.58% (inactive)
5,COc1cccc(NC(=O)Cn2c(=O)cc(C)c3c(C)nn(-c4cccc(F)c4)c32)c1,11.7% (inactive)
6,O=C(Nn1cnnc1)c1ccc([N+](=O)[O-])cc1,-2.94% (inactive)
7,CCn1cc(C(=O)N2CCN(c3cc(Cl)ccc3C)CC2)c(=O)c2cc(S(=O)(=O)N3CCCC3)ccc21,-6.15% (inactive)
8,COc1cc2c(cc1OC)C(COc1ccc(F)cc1)N(C(=O)c1ccccc1F)CC2 (stereo not drawn),1.87% (inactive)
9,O=C1CSC2(C(=O)N(Cc3ccccc3)c3ccccc32)N1c1cccc(F)c1 (stereo not drawn),-4.64% (inactive)
10,CCOC(=O)C(=CNNc1ccsc1C(=O)OC)C(=O)OCC,12.1% (inactive)
11,COc1ccc(S(=O)(=O)c2c(Nc3ccc(C)cc3)sc(C(=O)c3ccc(C)cc3)c2N)cc1,-13.4% (inactive)
12,CN(C)CCOC(=O)C(c1ccccc1)C1(O)CCCC1 (stereo not drawn),-42.6% (active)
13,Cc1ccc(NC(=O)CN2c3ccccc3S(=O)(=O)c3ccccc32)cc1F,-3% (inactive)
14,CN1CC(c2ccccc2)C2(COc3ccccc3C2=O)C12C(=O)Nc1ccccc12 (stereo not drawn),-39.3% (active)
15,COC(=O)c1ccc(NC(=O)c2ccccc2NS(=O)(=O)c2ccccc2)cc1,-42.5% (active)
16,CCCS(=O)(=O)N1CCCC(C(=O)NCCN2CCCCC2C)C1 (stereo not drawn),-41.8% (active)
17,CCCC(=O)Nc1cc(OCC)c(NC(=O)NC2CCCCC2)cc1OCC,-5.85% (inactive)
18,COc1ccc(-n2nc3c(c2NC(=O)Cc2cccc(C)c2)CS(=O)C3)cc1 (stereo not drawn),-10.2% (inactive)
19,Cc1ccc(NC(=O)CSc2nc3c(c(=O)[nH]2)CN(Cc2ccc4c(c2)OCO4)CC3)cc1C,11.3% (inactive)
20,CCOC(=O)CNC(=O)c1cc2c(=O)n3cccc(C)c3nc2s1,0.697% (inactive)

row,SMILES,"activity change, negative = inhibition"
1,COCCCNC(=S)N1CCCC(c2nc3cc(C)c(C)cc3[nH]2)C1 (stereo not drawn),-12% (inactive)
2,O=C(C1CC1)N1CCc2cc(Br)cc(S(=O)(=O)N3CCN(c4ccccc4F)CC3)c21,-2.36% (inactive)
3,O=C(O)c1ccc2c(c1)N(Cc1ccc(F)cc1)C(=O)c1ccccc1S2=O (stereo not drawn),-20.6% (inactive)
4,CC(=O)Nc1ccc(NC(=S)NC(=O)c2ccc([N+](=O)[O-])c(C)c2)cc1,-2.38% (inactive)
5,COc1ccccc1NC(=O)CCN1CCN(c2ccc(Cl)cc2)CC1,-41% (active)
6,O=C(Cn1cc(SCc2ccccc2)c2ccccc21)N1CCCCC1,-7.17% (inactive)
7,CCOc1ccccc1C(=O)NCC(c1ccc(N(C)C)cc1)N1CCCC1 (stereo not drawn),-18.8% (inactive)
8,CN(C(=O)CSc1nc2ccccc2n1Cc1ccccc1C#N)c1ccccc1,5.88% (inactive)
9,O=C(c1ccc(Cl)cc1)c1ccc(OCC(O)CN2CCCCC2)cc1 (stereo not drawn),-13.7% (inactive)
10,Cc1ccc(OCCSc2nc3ccc(NC(=O)COc4ccc(C)cc4)cc3s2)cc1,-5.49% (inactive)
11,Cc1ccc(CNC(=O)Cn2c(=O)ccc3cc(S(=O)(=O)N4CCCC4)ccc32)cc1,3.17% (inactive)
12,Cc1nc(SCC(=O)N2CCN(c3ccccc3)CC2)[nH]c(=O)c1C,-2.36% (inactive)
13,Cc1ccc(C)c(S(=O)(=O)N2CC(=O)Nc3ccccc32)c1,-34.4% (active)
14,O=C(Nc1ccc(OC(F)(F)F)cc1)C1CCCN(S(=O)(=O)c2ccc(Br)s2)C1 (stereo not drawn),-19.1% (inactive)
15,CC(=O)c1ccc(NC(=O)CSc2nc(-c3ccccc3F)nc3c2c(=O)n(C)c(=O)n3C)cc1,-0.158% (inactive)
16,S=c1[nH]nc(NCCc2ccccc2)s1,0.618% (inactive)
17,CCOC(=O)c1cc(-c2ccccc2)n(CCC(=O)Nc2ccccc2CC)c1C,-5.19% (inactive)
18,CN(C)CC/C=C1\c2ccccc2CSc2ccccc21,-62.1% (active)
19,N#Cc1ccc(C(c2nnnn2CCc2ccccc2)N2CCCCCC2)cc1 (stereo not drawn),10.7% (inactive)
20,CSc1ccccc1C(=O)Nc1cccc(C(C)=O)c1,-13.7% (inactive)

row,SMILES,"activity change, negative = inhibition"
1,O=C(CSc1nc2[nH]ncc2c(=O)[nH]1)Nc1ccc(F)cc1,-21.9% (inactive)
2,CC(C)(O)C#Cc1ccc(CN2CCC(CO)(CCc3ccccc3)CC2)cc1,10.7% (inactive)
3,O=C(C1CCCN(S(=O)(=O)c2ccccc2)C1)N1CCN(c2ccc(F)cc2)CC1 (stereo not drawn),-43.7% (active)
4,CCSc1ccccc1C(=O)Nc1ccc2c(c1)OCO2,10% (inactive)
5,CCOC(=O)CSc1nnc(NC(=O)c2cccc(S(=O)(=O)N3CCCCC3)c2)s1,-31.1% (active)
6,CCc1ccccc1NC(=O)N1CCN(C(=O)c2nsc3ccccc23)CC1,5.59% (inactive)
7,Cc1ccc(C)c(N2CCN(C(=O)Cn3nc(C)c4sc5ccccc5c4c3=O)CC2)c1,5.73% (inactive)
8,O=C(COc1ccc(Cl)cc1)Nc1ccccc1OCc1cc(=O)n2ccccc2n1,0.395% (inactive)
9,CCOc1ccccc1CNC(=O)C1CCCN(S(=O)(=O)c2ccc3c(ccn3C)c2)C1 (stereo not drawn),-27.8% (inactive)
10,CC(C)C(=O)Nc1nc2c(s1)CC(C(C)(C)C)CC2 (stereo not drawn),7.11% (inactive)
11,CCOc1ccc(OCc2ccc(C(=O)Nc3cccc(C)n3)o2)cc1,1.17% (inactive)
12,CN(Cc1ccccc1)C(=O)c1cn(C)c2ccc(S(=O)(=O)N(C)C3CCCCC3)cc2c1=O,-6.93% (inactive)
13,Cc1cc(Cl)ccc1OCCCC(=O)NCc1ccncc1,-15.1% (inactive)
14,Cc1ccc(Cl)cc1NC(=O)Cc1ccc(-n2c(C)nc3cccnc32)cc1,13% (inactive)
15,Cc1cc(C)cc(OC(C)C(=O)Nc2nc3c(s2)CCCC3)c1 (stereo not drawn),3% (inactive)
16,Cc1ccc(N(C(=O)Cc2cccs2)C(C(=O)NCC2CCCO2)c2ccncc2)cc1 (stereo not drawn),-0.595% (inactive)
17,Cc1cc2c(s1)c1cnn(Cc3cc(F)c(Cl)cc3Cl)c(=O)c1n2C,3.83% (inactive)
18,Nc1nc(NC(=O)/C=C/c2ccc(F)cc2)nn1-c1ccccc1,8.35% (inactive)
